The results in this text go back to PubChem BioAssay AID488890 (Southern Research Specialized Biocontainment Screening …, 2010).

The campaign covered roughly 320,000 compounds. About 1,300 (0.41%) were called active. Roughly 3% stayed inconclusive and do not appear here. The rule behind the calls is not given here. Not all results are given here. Entries with a potency or affinity are not part of this list.

The assay is described as follows: growth inhibition of non-replicating M. tuberculosis (AID 488890).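 Note: plate controls were DMSO cells for no effect and high antibiotic wells for full effect.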 The settings on record: Mycobacterium tuberculosis non-replicating, at 25 µM, stronger effect = higher value.
A word on the inhibition: it is the drop in the measured response relative to a control, in per cent. Regarding `CCOc1ccc(C(=O)NC2CCN(C(=O)Nc3ccc(F)cc3)CC2)cc1`, the inhibition was -4.31%. The result for `CN(c1ccccc1)S(=O)(=O)c1ccc(Cl)c(C(=O)NC2=NCCS2)c1` reads 27.5%; that for `O=C(Nc1nnc(C23CC4CC(CC(C4)C2)C3)s1)c1ccc(N2C(=O)CCC2=O)cc1`, 13.4%. The result for `COc1cc(NC(=S)N2CCOCC2)c(OC)cc1Cl` reads 1.57%.

Consider `CCOc1ccccc1NC(=O)C1CCCCN1S(=O)(=O)c1ccc(F)cc1` (centres undefined), for which the inhibition stood at 14.8%. The result for `COc1ccc(/C=C2\C(=O)NC(=O)N(Cc3ccccc3)C2=O)c(OC)c1OC` reads -15.4%. The result for `O=C(NCC(=O)N1CCN(Cc2ccc3c(c2)OCO3)CC1)c1ccccc1F` reads 6.65%; that for `N#C/C(N)=C(/C#N)N=Cc1cccc(Cl)c1`, 8.31%; that for `CNC(=O)/C(C#N)=C/c1ccc(OCCOc2ccccc2)cc1`, 63.6%. Take `CCOc1ccc(/C=N/NC(=O)CCC(=O)Nc2ccc(F)cc2)cc1`: the inhibition was 1.12%. With `CCOc1ccc(NC(=O)CCC(=O)N/N=C/c2ccc3c(c2)OCO3)cc1`, the inhibition is 12.5%.

For `O=C(N/N=C/c1ccc(Br)s1)c1cccc([N+](=O)[O-])c1`, the inhibition is -22%. The result for `Cc1ccc(/C=N/NC(=O)C(C)Oc2ccccc2[N+](=O)[O-])s1` (centres undefined) reads -10.9%; that for `CCOc1ccc(NC(C)C(=O)N/N=C/c2ccc([N+](=O)[O-])cc2)cc1` (centres undefined), 7.41%; that for `O=C(N/N=C/c1ccc(O)cc1)c1cncc(Br)c1`, 17.6%. The value for `O=C(N/N=C/c1cccc([N+](=O)[O-])c1)c1cccc(Br)c1` was -5.27%; that for `Cn1cccc1/C=N\NC(=O)c1cncc(Br)c1` was -6.5%. On to `COC(=O)c1c(C)[nH]c(C(=O)CSc2nnnn2-c2ccccc2)c1C`, for which the inhibition was -4%. For `O=C(COC(=O)c1ccccc1NC(=O)c1ccco1)NC1CCS(=O)(=O)C1` (centres undefined), the inhibition came out at 73.7%. Regarding `O=C(COC(=O)C1CCN(C(=O)Nc2ccccc2)CC1)NCC(F)(F)F`, the inhibition was -2.77%. The result for `CS(=O)(=O)N1CCC(C(=O)NCc2ccc(Cl)cc2)CC1` reads 8.1%. Turning to `COc1ccc(-n2nc3cc(C)c(NC(C)=O)cc3n2)cc1`, the inhibition is 1.69%.

Consider `COC(=O)Cn1c(CN2CCN(C(=O)c3ccco3)CC2)nc2c1c(=O)n(C)c(=O)n2C`, for which the inhibition turned out to be 0.07%.

For the molecule `O=P(Cc1cccc[n+]1[O-])(c1ccccc1)c1ccccc1`, the inhibition was -13.7%.

Take `CC(C)C(c1nnnn1Cc1ccccc1)N1CCN(Cc2ccc3c(c2)OCO3)CC1` (centres undefined): the inhibition stood at 31.2%. Consider `Cc1nc(SCC(=O)N2CCOCC2)c2c(=O)n(C)c(=O)n(CC(C)C)c2n1`, for which the inhibition was -4.99%. The result for `Cc1ccccc1NCC(=O)N/N=C/c1ccc([N+](=O)[O-])cc1` reads 10%.

Turning to `Cc1onc(-c2ccccc2)c1C(=O)N/N=C/c1ccc([N+](=O)[O-])c(O)c1`, the inhibition is 32%.

Regarding `Cc1ccccc1NCC(=O)N/N=C\C=C\c1cccc([N+](=O)[O-])c1`, the inhibition amounted to 44%. Regarding `CCOC(=O)N/N=C/c1ccc(N2CCOCC2)s1`, the inhibition came out at 1.14%. The result for `O=C(NN=Cc1ccc(N2CCOCC2)s1)c1ccc([N+](=O)[O-])cc1` reads 0.11%; that for `CCOC(=O)N/N=C\c1ccc(C)s1`, -9.49%; that for `Cc1onc(-c2ccccc2)c1C(=O)N/N=C/c1cccs1`, 51.2%.

For the molecule `O=C(N/N=C/c1ccc(Br)s1)c1ccc([N+](=O)[O-])cc1`, the inhibition was 10.3%.
